HT1080-NT tox: qHTS for induction of synthetic lethality in tumor cells producing 2HG: qHTS for the HT-1080-NT fibrosarcoma cell line; HT-1080-NT fibrosarcoma viability, CellTiter-Glo ATP luminescence, 48 h; 1.6% of 360,000 active; AID 686970, 2013; Potency, µM (series often up to 46.1 µM), hits mostly cytotoxic;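 further: NT is the 2HG producing partner of a matched IDH1 knockdown line; nearly all actives have a fitted effect of over 55% in size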
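HT-1080-NT; 750 cells/well; 5% FBS RPMI; 48 h compound, 37 degrees C; CellTiter-Glo luminescence; curve fitting and curve-class assignment.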
IL-1B inflam inh: qHTS for Inhibitors of Inflammasome Signaling: IL-1-beta AlphaLISA Primary Screen; THP-1 LPS/ATP IL-1B secretion, AlphaLISA, 16 h; stronger effect = lower value; activity change, % at 57.5 µM; 4.7% of 360,000 active; in the data active means activity change below about -50%; inconclusive means mostly about -30% to -49%
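THP-1 cells pretreated 1 hr with compounds (up to 57.5 uM final), then stimulated with LPS (250 ng/mL final) plus ATP (1.25 mM final); secreted IL-1B measured by AlphaLISA after 16 hr, decreased signal indicating inhibition.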
HT1080 IDH1KD tx: qHTS for induction of synthetic lethality in tumor cells producing 2HG: qHTS for the HT-1080-IDH1KD cell line | HT-1080 IDH1 knockdown viability, ATP luminescence, 48 h | Potency, µM (doses to about 46.1 µM), most hits filed as cytotoxic | 2% of 360,000 active
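% activity derives from luminescence (CellTiter-Glo), normalised to DMSO and no-cell wells. HT-1080-IDH1KD cells, 750/well, had 48 h compound exposure at 37 °C.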
TDP1 cell CPT: qHTS for Inhibitors of human tyrosyl-DNA phosphodiesterase 1 (TDP1): qHTS in cells in presence of CPT | chicken DT40 Tdp1-/-;hTDP1 cells + 20 nM CPT, ATP luminescence, 48 h | Potency, µM (titrated, usually from 46.2 µM), actives largely listed as inhibitors | 12% of 420,000 active; further: nearly all actives have a fitted effect of over 55% in size
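Cell growth measured by CellTiter-Glo luminescence after a minimum 48 h, 37 C compound exposure with 20 nM CPT in Tdp1-knockout DT40 cells stably expressing hTDP1, seeded 400/well; qHTS titration format.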
TDP1 cell noCPT: qHTS for Inhibitors of human tyrosyl-DNA phosphodiesterase 1 (TDP1): qHTS in cells in absence of CPT; DT40 Tdp1-/- hTDP1 cells, no CPT, ATP luminescence, 48 h; Potency, µM (highest dose often 46.2 µM), hits mostly inhibitors; 15% of 420,000 active; AID 686978, 2013; further: nearly all actives have a fitted effect of over 55% in size
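Chicken DT40 Tdp1-/- cells stably complemented with human TDP1 were seeded at 400 cells/well with DMSO in place of 20 nM camptothecin. After compound pinning, cells grew at least 48 hr at 37 °C; viability read by CellTiter-Glo luminescence.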
Hits are given with their value; . = inactive; ? = inconclusive; / = no result shown; [ ] = another dose, or the depositor's remark. In the library only some 19% were active in any assay of this set; here they are far more common. Unless noted, the call rests on the fitted dose curve; in most records, active means well fitted curve in the direction sought with a large enough effect; inconclusive means small, poorly fitted or top-dose-only effect, or another doubt; inactive means no such curve, though single readings can be large; an effect the other way counts as inactive or inconclusive.

SMILES	HT1080-NT tox	IL-1B inflam inh	HT1080 IDH1KD tx	TDP1 cell CPT	TDP1 cell noCPT
Cc1ccc(-c2noc(Cn3cc(S(=O)(=O)N4CCCC4)ccc3=O)n2)cc1	.	.	.	.	?
COc1ccc(CNC(=O)c2ccc(N3CCC4(CC3)CC(c3ccc(Cl)cc3)=NO4)c(NC(=O)c3ccccc3)c2)cc1	.	.	.	.	.
CC(=O)Nc1ccc(CN(C)c2c(C)nc3ccc(C(=O)N4CCN(c5ccccc5)CC4)cn23)cc1	.	.	.	23µM	?
COC(=O)c1ccccc1NC(=O)c1ccccc1OC	.	.	.	.	.
COc1ccccc1[C@@]1(C)ON(c2ccccc2C(F)(F)F)C1=O	.	-94	.	?	?
CCn1c(C)nc2cc(C(N)=O)ccc21	.	.	.	.	.
CCC(NC(=S)NCc1ccc(F)cc1)c1ccccc1 (stereo unspecified)	.	.	.	?	?
NC(CCc1ccccc1)c1csc(Nc2ccc(C(=O)NCCCO)cn2)n1 (stereo unspecified)	?	.	.	.	.
COc1ccc(C)cc1NS(=O)(=O)c1ccc(NC(=O)CN(c2cc([N+](=O)[O-])ccc2C)S(C)(=O)=O)cc1	?	.	?	9.2µM	14.6µM
CCNc1cc(Nc2c(C)n(C)n(-c3ccccc3)c2=O)c([N+](=O)[O-])c2nonc12	.	/	.	.	.
COc1ccc(S(=O)(=O)NC2CCCCC2)cc1-n1cnnn1	.	.	.	.	21µM
CN(C)CCCNc1ccc(-c2nn(C)c(=O)c3ccccc23)cc1[N+](=O)[O-]	.	.	.	.	.
C=CCn1c(O)c(CN2CCOCC2)c(C)c(C#N)c1=O	.	.	.	?	.
Cc1ccc(NC(=O)C2CCN(S(C)(=O)=O)CC2)cc1Cl	.	-61	.	.	.
COc1ccc(-n2c(=O)c(C)nc3cnc(Nc4cccc(OC)c4)nc32)cc1	/	/	/	23µM	18µM
CC(C)/C=C1\CC/C(=C\c2cccnc2)C1=O	.	.	.	?	21µM
Cc1nc(N)[nH]c(=O)c1CCCNc1ccc([N+](=O)[O-])cc1	.	.	.	.	.
Cn1c(=O)c([N+](=O)[O-])c(N2CCN(Cc3ccc4c(c3)OCO4)CC2)c2ccccc21	.	.	.	13µM	8.2µM
Cc1c(C(=O)NCc2ccccc2C(F)(F)F)sc(=O)n1Cc1ccc2c(c1)OCO2	.	?	.	?	?
CNc1ccc(OC)cc1-n1cnc(-c2ccc([N+](=O)[O-])cc2)c1	.	.	.	.	.
Cc1ccc(Nc2nc(NCc3ccco3)nc3nccnc23)cc1Cl	/	/	/	.	.
S=C1Cc2ccccc2C(c2ccc(Cl)cc2)N1 (stereo unspecified)	.	.	.	?	23µM
N=C1SCC(=O)N1c1ncc(Cc2cccc(Cl)c2)s1	.	-103	.	?	?
CCOc1cccc2sc(NC(=O)CCS(=O)(=O)c3ccccc3)nc12	.	.	?	8.2µM	8.2µM
CCc1ccc(NS(=O)(=O)c2ccc(OC)c(C)c2)cc1	.	.	.	?	23µM
SMILES	HT1080-NT tox	IL-1B inflam inh	HT1080 IDH1KD tx	TDP1 cell CPT	TDP1 cell noCPT
COc1ccc(-c2csc(C(C)(O)c3cccc(F)c3)n2)cc1OC (stereo unspecified)	.	.	.	23µM	15µM
COC(=O)C1CCCCN1Cc1ccc2c(c1)CN(C(=O)c1csc(-c3cccs3)n1)CCO2 (stereo unspecified)	/	/	/	.[9.04 µM]	?
O=C(Nc1nnc(-c2cccnc2)o1)c1cccc(Cl)c1	.	.	.	23µM	16µM
COc1cccc(NC(=O)CCN2CCN(c3ccccc3F)CC2)c1	.	.	.	.	.
O=C(NCCO)/C(=C/c1cccc([N+](=O)[O-])c1)NC(=O)c1ccco1	.	.	.	.	.
O=C(Nc1nc(-c2ccccc2)cs1)C1CCCCN1S(=O)(=O)c1ccccc1 (stereo unspecified)	?	.	?	26µM	23µM
O=C(Nc1ccc2c(c1)OCCO2)C(c1ccccc1F)n1c(=O)c(-c2ccco2)nc2ccccc21 (stereo unspecified)	.	.	.	8.2µM	?
CCNC(=O)c1ccccc1SCc1ccccc1	.	.	.	.	.
Cc1oc(-c2cccc(Cl)c2)nc1CSc1nc2ncccc2[nH]1	/	/	/	?	20.6µM
Cc1cccc(N2CCN(C(=O)c3ccc4nc(N5CCCCC5)sc4c3)CC2)c1C	.	.	.	21µM	18µM
CC(C)NC(=O)Nc1cccc2c1O[C@H](CN(C)C(=O)Nc1ccc(C(F)(F)F)cc1)[C@@H](C)CN([C@H](C)CO)C2=O	.	?	.	.	.
COc1ccc(-n2c(SCC(=O)N3CCc4ccccc43)nc3c([nH]c4ccccc43)c2=O)cc1	/	/	/	?	.
COC(=O)CCCC(=O)NC1CCCc2c1cnn2-c1ccc(F)cc1F (stereo unspecified)	.	.	.	.	.
CC1(c2ccc(F)cc2)OC(=O)c2c1ccc1ccccc21 (stereo unspecified)	.	.	.	?	18µM
CCOC(=O)C1CCCN(C(=O)c2ccc3oc(CCc4ccccc4)nc3c2)C1 (stereo unspecified)	.	.	.	.	?
CCCc1nnc(NC(=O)c2cc(=O)c3ccccc3o2)s1	/	/	/	.	.
Cc1csc2nc(CCNS(=O)(=O)c3ccccc3)cn12	/	/	/	.	.
CN1CCN(S(=O)(=O)c2ccc(Cl)cc2)CC1	.	.	.	.	.
Cc1cccc(NC(=O)CSc2n[nH]c(-c3cccnc3)n2)c1	.	.	.	.	.
COc1ccc(NC(=O)c2c(-c3ccccc3)c(-c3ccccc3)nn(C)c2=O)c(OC)c1	/	/	/	16.4µM	?
O=C(NCC1CCN(Cc2cccc(Cl)c2)CC1)C1CCCN(c2ncnc3c2nc2n3CCCCC2)C1 (stereo unspecified)	21µM	?	?	26µM	?
Clc1ccc(CNc2ncnc3[nH]ncc23)c(Cl)c1	.	-54	.	?	16µM
Cc1nc2ccc(N)cc2c(=O)n1Cc1ccc(Cl)cc1	.	.	.	.	.
CC(Nc1ncnc2nc[nH]c12)c1ccccc1 (stereo unspecified)	.	.	.	16µM	13µM
Cc1ccc2oc(C(=O)N(Cc3sccc3C)C3CCS(=O)(=O)C3)c(C)c2c1 (stereo unspecified)	/	/	/	5.8µM	5.2µM
